In PubChem BioAssay (NCI):
This is part of a sample that, as a whole, favours compounds with a hit. Of some 83,000 tested, about 20% had one in any assay.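 Plates (96-well) were seeded with cells, treated with compound at one concentration, and incubated for 48 hours before percent growth was determined.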 The source made the active and inactive calls. How the source made its calls: active means growth percent below 10; inactive means the rest.

Tests used:
Experiment in all cases: NCI-60 one-dose screen, 48 h (100 = growth as untreated, 0 = no growth, -100 = all killed)
Conditions in all cases: 10 µM unless noted
SK-MEL-2 melanoma = system: SK-MEL-2 melanoma
SN12C renal = system: SN12C renal
UO-31 renal = system: UO-31 renal
TK-10 renal = system: TK-10 renal
ACHN renal = system: ACHN renal
CAKI-1 renal = system: CAKI-1 renal
A498 renal = system: A498 renal
CCRF-CEM leukemia = system: CCRF-CEM leukemia
MOLT-4 leukemia = system: MOLT-4 leukemia
EKVX NSCLC = system: EKVX NSCLC

Measured: growth

CCCCCCCCCCCCCC(=S)NCCCC[C@H](NC(=O)OCc1ccccc1)C(=O)Nc1ccccc1
inactive: SK-MEL-2 melanoma 40.5% | SN12C renal 27.3% | UO-31 renal 28.6% | TK-10 renal 44.2% | ACHN renal 24.6% | CAKI-1 renal 34.5% | A498 renal 55.4% | CCRF-CEM leukemia 27.3% | MOLT-4 leukemia 21.6%

CCOC(=O)Nc1ccc2nc(-c3cscn3)[nH]c2c1
inactive: SK-MEL-2 melanoma 32.4% | SN12C renal 51.1% | UO-31 renal 50.9% | TK-10 renal 63.2% | ACHN renal 73.9% | CAKI-1 renal 39.3% | A498 renal 41.8% | CCRF-CEM leukemia 70.8% | MOLT-4 leukemia 49.9%

O=C(NCC(c1ccsc1)N1CCCCCC1)c1ccc(C(F)(F)F)cc1 (stereo unspecified)
inactive: SK-MEL-2 melanoma 94.3% | SN12C renal 96.8% | UO-31 renal 88.1% | TK-10 renal 94.5% | ACHN renal 103% | CAKI-1 renal 85% | A498 renal 89.4% | CCRF-CEM leukemia 96.2% | MOLT-4 leukemia 78.2%

CCCCCCCCNC(C)C(O)c1ccc(SC(C)C)cc1 (stereo unspecified)
inactive: SK-MEL-2 melanoma 71.4% | EKVX NSCLC 25.2% | SN12C renal 60.9% | UO-31 renal 29.5% | A498 renal 96.8%
active: TK-10 renal 6.81% | CAKI-1 renal -56.8% | CCRF-CEM leukemia -0.667% | MOLT-4 leukemia -46.6%

c1ccc(C2=Nc3ccccc3SC2)cc1
inactive: SK-MEL-2 melanoma 105% | EKVX NSCLC 87.3% | SN12C renal 107% | UO-31 renal 67.8% | TK-10 renal 105% | ACHN renal 95.4% | CCRF-CEM leukemia 86.9% | MOLT-4 leukemia 111%

[O-]/[N+](=C\c1ccccc1)CC1(O)CCCCC1
inactive: SK-MEL-2 melanoma 111% | SN12C renal 94.5% | UO-31 renal 96.3% | TK-10 renal 103% | ACHN renal 99.2% | CAKI-1 renal 104% | A498 renal 82.9% | CCRF-CEM leukemia 101% | MOLT-4 leukemia 106%

COc1cc2cc(C(=O)Nc3ccccc3)c(N)nc2cc1OC
inactive: SN12C renal 49.1% | A498 renal 52.4%
active: SK-MEL-2 melanoma -62% | UO-31 renal 5.81% | TK-10 renal -48% | ACHN renal -0.0696% | CAKI-1 renal -13.8% | CCRF-CEM leukemia -21.7% | MOLT-4 leukemia -44.6%

Cc1cc(C)cc(Nc2cc(C)nc3nc(C(F)(F)F)nn23)c1
inactive: SK-MEL-2 melanoma 22.6% | SN12C renal 31.9% | TK-10 renal 46.1% | ACHN renal 28.6% | CAKI-1 renal 12.4% | A498 renal 67% | CCRF-CEM leukemia 16.9% | MOLT-4 leukemia 18.4%
active: UO-31 renal 2.04%

CCCN(CCC)CC(O)COc1ccccc1C(=O)Nc1ccccc1 (stereo unspecified)
inactive: SK-MEL-2 melanoma 58% | SN12C renal 81.6% | UO-31 renal 78.1% | TK-10 renal 111% | ACHN renal 77.2% | CAKI-1 renal 57.5% | A498 renal 53.9% | CCRF-CEM leukemia 71.2% | MOLT-4 leukemia 78%

Cc1cc(NC(=O)C2c3ccccc3C(=O)N(CC(C)C)C2c2cccs2)no1 (stereo unspecified)
inactive: SK-MEL-2 melanoma 50.7% | A498 renal 113% | MOLT-4 leukemia 16.7%
active: SN12C renal -30.9% | UO-31 renal -89.7% | TK-10 renal -5.69% | ACHN renal 0.299% | CAKI-1 renal -40.1% | CCRF-CEM leukemia -13%

O=C(Nc1ccc(OS(=O)(=O)c2ccc(F)cc2)cc1)C12CC3CC(CC(C3)C1)C2
inactive: SK-MEL-2 melanoma 86% | SN12C renal 77.3% | UO-31 renal 83.8% | TK-10 renal 87.5% | ACHN renal 76.5% | CAKI-1 renal 79.2% | A498 renal 40.4% | CCRF-CEM leukemia 52.1% | MOLT-4 leukemia 33.3%

CNCCCNc1ccnc2cc(Cl)ccc12
active: SK-MEL-2 melanoma -64.5% | SN12C renal 2.75% | UO-31 renal -34.4% | TK-10 renal -11.4% | ACHN renal -31.6% | CAKI-1 renal -29.7% | A498 renal -78.2% | CCRF-CEM leukemia -17.1% | MOLT-4 leukemia 2.58%

NC(N)=N/N=C\c1cccc(OCc2ccccc2)c1
inactive: SK-MEL-2 melanoma 61.4% | EKVX NSCLC 80.7% | SN12C renal 86.6% | UO-31 renal 63.9% | TK-10 renal 78.6% | ACHN renal 87.4% | CCRF-CEM leukemia 82.2% | MOLT-4 leukemia 80.1%

CC(C)N=C1CCCC1C(=S)SSC(=S)C1CCCC1=NC(C)C (stereo unspecified)
inactive: SK-MEL-2 melanoma 94.7% | SN12C renal 58.1% | UO-31 renal 54.3% | TK-10 renal 109% | ACHN renal 68.4% | CAKI-1 renal 39.3% | A498 renal 83.4% | CCRF-CEM leukemia 22.9% | MOLT-4 leukemia 61.2%

O=C(Oc1c(Cl)c(Cl)c(Cl)c(Cl)c1Cl)C1CCCN1C(=O)OCc1ccccc1 (stereo unspecified)
inactive: SK-MEL-2 melanoma 69.9% | SN12C renal 60% | UO-31 renal 56.1% | TK-10 renal 67.3% | ACHN renal 17% | CAKI-1 renal 90.4% | A498 renal 12.3% | CCRF-CEM leukemia 10.8% | MOLT-4 leukemia 15.5%

O=C(C=P(c1ccccc1)(c1ccccc1)c1ccccc1)CCl
active: SK-MEL-2 melanoma -47.4% | SN12C renal -19.3% | UO-31 renal -95.4% | TK-10 renal -46.2% | ACHN renal -85.7% | CAKI-1 renal -74.9% | A498 renal -35.8% | CCRF-CEM leukemia -3.6% | MOLT-4 leukemia -35.8%

CSC1=NC(=Nc2c(C)cccc2C)C2(CCC(C(C)(C)C)CC2)N1c1ccc(Cl)cc1 (stereo unspecified)
inactive: SK-MEL-2 melanoma 49.9% | SN12C renal 42.1% | UO-31 renal 34.8% | TK-10 renal 61.3% | ACHN renal 34.5% | CAKI-1 renal 12% | A498 renal 71.5% | CCRF-CEM leukemia 36.9% | MOLT-4 leukemia 23.5%

Cc1ccc(Nc2nc(NCCO)c3ccccc3n2)cc1C
active: CAKI-1 renal 2.38% | A498 renal -11.9% | CCRF-CEM leukemia 8.3%
inactive: SK-MEL-2 melanoma 39.5% | SN12C renal 21.5% | UO-31 renal 24.6% | TK-10 renal 38.5% | ACHN renal 33.1% | MOLT-4 leukemia 24.1%

COc1ccc(-c2nc3ccc(Cc4ccc5nc(-c6ccc(OC)cc6)[nH]c5c4)cc3[nH]2)cc1
inactive: SK-MEL-2 melanoma 41.2% | SN12C renal 42.4% | UO-31 renal 89.3% | TK-10 renal 75.1% | ACHN renal 85.4% | CAKI-1 renal 56.3% | A498 renal 102% | CCRF-CEM leukemia 13.4% | MOLT-4 leukemia 43.7%

COc1ccc(C(=O)c2c(N)nc3n2CCCC3)cc1OC
inactive: SK-MEL-2 melanoma 103% | SN12C renal 109% | UO-31 renal 84.3% | TK-10 renal 92.8% | ACHN renal 107% | CAKI-1 renal 93.9% | A498 renal 98.6% | CCRF-CEM leukemia 99.8% | MOLT-4 leukemia 84.1%

CC1=C(C(=O)Nc2ccc(F)cc2)C(c2ccc(C)cc2)C2=C(CC(C)(C)CC2=O)N1 (stereo unspecified)
inactive: SK-MEL-2 melanoma 110% | SN12C renal 97% | UO-31 renal 63.2% | TK-10 renal 109% | ACHN renal 94.7% | CAKI-1 renal 69.6% | A498 renal 63.7% | CCRF-CEM leukemia 82.8% | MOLT-4 leukemia 85%

COc1ccc2nc(C)cc(Nc3ccccc3O)c2c1
inactive: SK-MEL-2 melanoma 67.7% | TK-10 renal 21.2% | A498 renal 89.8% | CCRF-CEM leukemia 50.7% | MOLT-4 leukemia 87.7%
active: SN12C renal -22.9% | UO-31 renal -56.1% | ACHN renal -38.9% | CAKI-1 renal -0.0846%

CCOC(=O)c1c(NC(=O)c2ccccc2)sc2c(O)c(CN(CC)CC)ccc12
inactive: SN12C renal 24.3% | UO-31 renal 37.5% | TK-10 renal 19.8% | ACHN renal 29.5% | MOLT-4 leukemia 14%
active: SK-MEL-2 melanoma 7.87% | CAKI-1 renal 1.51% | A498 renal -22.7% | CCRF-CEM leukemia 5.79%

CCNS(=O)(=O)c1ccc(C)cc1
inactive: SK-MEL-2 melanoma 116% | EKVX NSCLC 106% | SN12C renal 98.5% | UO-31 renal 97.3% | TK-10 renal 115% | ACHN renal 96.4% | CCRF-CEM leukemia 89.7% | MOLT-4 leukemia 95.9%

O=C(CN1CCN(c2ccccc2)CC1)N1CCN(c2nnc(-c3ccc(Cl)cc3)c(-c3ccc(Cl)cc3)n2)CC1
inactive: SK-MEL-2 melanoma 71.9% | EKVX NSCLC 35% | SN12C renal 62.7% | TK-10 renal 73.4% | ACHN renal 53.6% | A498 renal 62.6% | CCRF-CEM leukemia 29.4%
active: MOLT-4 leukemia 2%

COc1ccc(-c2[nH]nc(N)c2-c2cc(OC)c(OC)c(OC)c2)cc1
active: CAKI-1 renal 5.73% | A498 renal -8.24% | CCRF-CEM leukemia -5.92% | MOLT-4 leukemia -2.96%
inactive: SK-MEL-2 melanoma 42.5% | SN12C renal 33% | UO-31 renal 20.4% | TK-10 renal 34.9% | ACHN renal 25.5%

CC(CN1CCN(CCOCCO)CC1)CN1c2ccccc2Sc2ccc(Cl)cc21 (stereo unspecified)
inactive: SK-MEL-2 melanoma 80.7% | SN12C renal 69.9% | UO-31 renal 50.1% | TK-10 renal 74.4% | ACHN renal 69.4% | CAKI-1 renal 69.4% | A498 renal 43.9% | CCRF-CEM leukemia 63.2% | MOLT-4 leukemia 28.5%

N#CC1=C(N)Oc2nc[nH]c(=O)c2C1c1cccs1 (stereo unspecified)
inactive: SK-MEL-2 melanoma 113% | SN12C renal 105% | UO-31 renal 97.1% | TK-10 renal 105% | ACHN renal 101% | CAKI-1 renal 94.9% | A498 renal 107% | CCRF-CEM leukemia 95% | MOLT-4 leukemia 94.3%

CC(COC(=O)c1ccccc1)N1CC2CCC(C1)O2 (stereo unspecified)
inactive: SK-MEL-2 melanoma 107% | SN12C renal 99.8% | UO-31 renal 86% | TK-10 renal 111% | ACHN renal 104% | CAKI-1 renal 96.5% | A498 renal 89.5% | CCRF-CEM leukemia 92.7% | MOLT-4 leukemia 100%

Cc1ccc(CSCc2ccc(C(=O)NC3CC3)o2)cc1
inactive: SK-MEL-2 melanoma 75.6% | SN12C renal 83.2% | UO-31 renal 74.7% | TK-10 renal 90.6% | ACHN renal 63.1% | CAKI-1 renal 64.5% | A498 renal 53.3% | CCRF-CEM leukemia 62.1% | MOLT-4 leukemia 62.6%
